Source: PubChem
HCMV antiviral: human cytomegalovirus inhibition | AID 1259415 | activity change, negative = inhibition, % at 57.5 µM | 410,000 tested, 4.5% active | HFF cells, HCMV-luciferase reporter, 72 h; active compounds read low; in the data active = activity change below about -60%; inconclusive = no clear call, values can overlap the other calls; inactive = above about -39%
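Inhibition of viral replication was scored as loss of reporter luminescence in HFFs infected with HCMV-luciferase (MOI 1 PFU/cell) for 72 h; compounds tested at 2 doses, normalized to buffer and Salinomycin controls.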
MARV entry inh: inhibitors of Marburg virus binding or cell entry | Potency, µM (highest dose often 37.8 µM), hits mostly inhibitors | 300,000 tested, 1.8% active | Marburg virus pseudotyped entry inhibition, cell reporter; calls by dose curve; tested in HEK293 cells
LASV entry inh: blocks Lassa virus binding to or entry into cells. Lassa virus pseudotype entry inhibition, cell reporter. Potency, µM (series often up to 37.9 µM), actives largely listed as inhibitors. 300,000 tested, 1.2% active; calls by dose curve; tested in HEK293 cells; also: nearly all actives have a fitted effect of over 50% in size
Vaccinia mCherry: inhibitors of vaccinia virus infection (mCherry reporter signal); Vaccinia virus mCherry reporter infection, fluorescence; Potency, µM (doses to about 36.5 µM), usual class: inhibitors; 310,000 tested, 0.63% active; calls by dose curve; tested in A549 cells; also: nearly all actives have a fitted effect of over 35% in size
Vaccinia Venus: inhibitors of vaccinia virus (Venus reporter); Potency, µM (titrated, usually from 36.5 µM), usual class: inhibitors; 330,000 tested, 0.46% active; Vaccinia virus Venus reporter expression, fluorescence; calls by dose curve; tested in A549 cells; also: nearly all actives have a fitted effect of over 30% in size
FMDV inh: foot and mouth disease virus antiviral activity; FMDV antiviral cell-based qHTS; 410,000 tested, 1.2% active; Potency, µM (series often up to 57.9 µM), hits mostly inhibitors; AID 1159524; calls by dose curve; tested in HEK293T cells; also: read-out not given here; nearly all actives have a fitted effect of over 45% in size
Numbers stand for hits; 0 = inactive; ? = inconclusive; - = no result given; [ ] = remark or other dose. An excerpt weighted towards active compounds, which were near 6.5% of everything screened.

SMILES	HCMV antiviral	MARV entry inh	LASV entry inh	Vaccinia mCherry	Vaccinia Venus	FMDV inh
C/C(=N\NC(=O)c1ccccc1NC(=O)c1ccc(Cl)cc1)c1ccncc1	0	?	?	0	0	3.2µM
Cc1nc(NC(C)c2ccccc2)c2oc3ccccc3c2n1 (stereo not given)	-65.4	?	?	?	?	12.6µM
CC(=O)c1ccc(-c2ccccc2C2=CC(=O)CC(C)(C)C2=O)cc1	0	-	-	-	-	-
O=C(Cn1cc(C(=O)c2ccccc2)c2ccccc21)Nc1ccc(Br)cc1	0	?	0	0	0	0
CC(C)OC(=O)c1cn(Cc2c(F)cccc2F)c2sc(-c3ccc(NC(=O)C(C)C)cc3)c(CN(C)Cc3ccccc3)c2c1=O	-	-	-	-	-	0
COC(=O)C[C@@H]1C[C@H]2c3cc(NC(=O)Nc4ccccc4F)ccc3O[C@H]2[C@@H](CO)O1	0	-	-	-	-	-
CCC(=NCC1CCCO1)c1c(O)n(-c2ccccc2)c(=O)[nH]c1=O (stereo not given)	0	0	?	0	0	0
CC1(C)OC(c2ccccc2)=C/C(=C\C=N\NC(=O)c2ccncc2)O1	-64	0	0	0[7.34 µM]	0[7.34 µM]	0
Cc1ccc(-c2sc(C(=O)Nc3ccc(Br)cc3)cc2CC(=O)O)cc1	0	0	0	0	0	0
Cc1cccc(OCC(=O)Nc2c(C(=O)N3CCN(c4ccccc4F)CC3)oc3ccccc23)c1	0	10µM	?	0	0	0
CCN(CC)CCn1c(=N)n(CCO)c2ccccc21	0	0	0	0	0	0
CNc1ccc(C=O)cc1I	-	-	-	0	0	-
N#C/C(=C\c1ccccn1)c1ccccn1	-74	?	?	3.5µM	?	0
COC(=O)C1=C(C)N(Cc2ccccc2)C(=NCCc2cccnc2)NC1c1ccc(Br)cc1 (stereo not given)	-	0	?	-	-	-
COc1ccc(/C=C/c2c([N+](=O)[O-])c(=O)n(C)c(=O)n2C)c(OC)c1OC	-65	?	?	?	0	?
COc1ccc([C@]23Cc4cc(OC)c(OC)cc4[C@H](O2)C2=C(CC4(CCCCC4)OC2=O)O3)cc1	-	0	-	-	-	-
COc1ccc(C(=O)NCC2(N3CCN(C)CC3)CCCCC2)cc1	0	0	0	0	0	0
Cc1cccc(NC(=S)NC2CC3CCCC(C2)N3Cc2cccs2)c1 (stereo not given)	0	1.6µM	?	?	?	-
CC(C)(C)OC(=O)N1CCC(c2c(C(=O)NCc3ccco3)cnn2-c2ccc(F)cc2F)CC1	?	-	?	0	0	0
C=C1CCC[C@]2(C)C[C@H]3OC(=O)C(CN(C)CC(OC)OC)[C@H]3CC12 (stereo not given in full)	0	0	0	0.89µM	?	0
CCN(CCNC(=O)Nc1ccc(Cl)cc1)c1ccccc1	0	?	16µM	-	?	?
COc1cc(/C=C/C(=O)c2cccc([N+](=O)[O-])c2)cc(OC)c1OC	0	?	?	0	0	28µM
CC1(C)OC(=O)C(=CC2=NCCC2)C(=O)O1	-	0	-	-	-	-
CC(NNC(=S)N1CCN(c2ccccn2)CC1)c1nccc2ccccc12 (stereo not given)	-98	?	?	?	?	0
COc1ccc2ccccc2c1/C=N/NC(=O)c1cccc([N+](=O)[O-])c1	-61.9	0	0	0	0	0
SMILES	HCMV antiviral	MARV entry inh	LASV entry inh	Vaccinia mCherry	Vaccinia Venus	FMDV inh
CC(=O)Nc1cc([N+](=O)[O-])cc(NC(C)=O)c1NC(C)=O	-	-	-	0	0	-
O=C(CC12CC3CC(CC(C3)C1)C2)N/N=C/c1ccc([N+](=O)[O-])o1	0	?	15.8µM	11.2µM	28.2µM	0
F[B-](F)(F)c1cncnc1	0	-	-	-	-	-
C/C(=N\Nc1nc(C)cc(C)n1)c1ccc(N2CCOCC2)cc1	-69	-	-	-	-	0
COc1cc(CNCCc2ccccc2)cc(Cl)c1OCc1ccccc1	0	?	?	10µM	?	?
CS(=O)(=O)CCCCN=C=S	-	-	-	0	0	0
CCCCCC(=O)Nc1nc(C)c(-c2csc(Nc3cc(Cl)ccc3OC)n2)s1	0	-	-	?	?	0
CN(C)c1ncc2ncc(=O)n(C)c2n1	-	-	-	-	-	0
CC12C=C(/C=C/c3ccc(F)cc3)C(C)(C1)C(c1ccc(F)cc1)CC2=O (stereo not given)	-	0	-	-	-	-
Cc1ccc2cc(-c3noc(C(C)(C)C)n3)c(=O)[nH]c2c1	0	0	0	-	-	0
CC(C)C[C@@H](CN1CCCC1CN1C(=S)NC[C@@H]1Cc1ccccc1)N1C[C@H](Cc2ccccc2)N(CC2CCCCC2)C1=S (stereo not given in full)	0	-	-	0	0	0
Cc1cc(C)c(-c2c(N)cc(Br)cc2Br)c(N)c1	0	?	0	13µM	0	?
CC(C)NC(=O)N1[C@@H]2CN(C(=O)c3ccc(F)cc3)c3ccccc3[C@@H]2[C@@H]1CO	0	-	-	-	-	-
COc1ccc(NC(=O)CCn2nc(-c3ccc(Cl)cc3)c3ccccc3c2=O)cc1	0	0	0	0	0	0
CCOc1cc(NC(=S)NCCCN2CCOCC2)c(OCC)cc1NC(=O)C(C)C	0	0	0	0	0	0
COc1ccc(NC(=O)c2cnn(-c3ccc(C)c(C)c3)c2C2CCNCC2)cc1OC	0	-	0	0	0	0
O=C(CCSCc1ccccc1F)N1CCN(c2ccc(F)cc2)CC1	0	-	0	0	0	0
O=C(c1ccco1)C(O)c1ccco1 (stereo not given)	-62	-	-	0	0	0
COc1ccc(C2CC(=O)c3cc(-c4nc(-c5ccc(C)cc5)cs4)c(=O)[nH]c3C2)cc1 (stereo not given)	0	0	0	0	0	0
O=C(Nc1ccc(-c2nc3ccccc3o2)cc1)c1cccnc1	0	?	0	?	?	0
Cc1cccc(N2CCN(C(=O)C3CCC(CNS(=O)(=O)c4cccs4)CC3)CC2)c1C (stereo not given)	-61	?	?	?	?	0
CC[C@]1(c2ccccc2OC)ON(c2ccccc2C(F)(F)F)C1=O	0	-	-	0	?	22µM
Cc1ccc(/C=C/c2nc3ccccc3n2S(=O)(=O)c2ccc(Br)cc2)cc1	-89.0	-	?	0	0	0
CCc1ccc(C(C)NC(=S)NCc2ccc(F)cc2)cc1 (stereo not given)	0	?	?	?	0	0
COc1cc2c3nc4n(c(=O)c3n(CC(=O)NCC3CCCO3)c2cc1OC)CCS4 (stereo not given)	-92	0	0	0	0	0
SMILES	HCMV antiviral	MARV entry inh	LASV entry inh	Vaccinia mCherry	Vaccinia Venus	FMDV inh
O=C(c1ccc(NS(=O)(=O)c2cccc(F)c2)cc1)N1CCCCC1	-73	-	-	-	-	0
Cc1nc(-c2ccc(C(=O)Nc3cccc(F)c3)cc2)cs1	0	5µM	?	0	0	?
COCCn1c(-c2ccccc2)csc1=Nc1cccnc1	0	?	0	0	0	?
c1ccc(-c2csc(Nc3ccc4c(c3)OCCO4)n2)cc1	0	?	10µM	0	0	0
N#CCC(=O)N/N=C/c1ccc(Cl)cc1	0	0	0	0	0	0
CCN1CCN(C2=C(NS(=O)(=O)c3ccccc3)C(=O)c3ccccc3C2=O)CC1	-62	-	-	-	-	?
Cc1cc(C)c(NC(=O)c2ccc3nc(C(C)C)oc3c2)c(C)c1	0	-	0	0	0	0
